Screens (PubChem BioAssay)
Only some compounds are listed: those with a hit (about 18% of all), similar ones and a draw of the others.
TDP1 cell CPT: growth inhibition of DT40 Tdp1-/-;hTDP1 cells with camptothecin (screen for TDP1 inhibitors); chicken DT40 Tdp1-/-;hTDP1 cells + 20 nM CPT, ATP luminescence, 48 h; Potency, µM (titrated, usually from 46.2 µM), without a hit: at the highest dose activity change, negative = growth inhibition, usual class: inhibitors; 420,000 tested, 12% active; note: potency is the fitted concentration of half-maximal effect; nearly all actives have a fitted effect of over 55% in size
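Chicken DT40 Tdp1-/- cells complemented with human TDP1, 400 cells/well, exposed to compounds plus 20 nM camptothecin for at least 48 h at 37 C; viability read as ATP content by CellTiter-Glo luminescence.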
VP16 counter: Gal4-VP16 reporter inhibition counter-screen; AID 2546; 310,000 tested, 3.5% active; Drosophila S2 Gal4-VP16 UAS-luciferase, luminescence, 20 h; Potency, µM (top dose mostly 53.6 µM), for the others: at the top dose activity, negative = inhibition, usual class: inhibitors;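 note: Gal4-VP16 expression switched on by copper sulfate through the metallothionein promoter; potency is the fitted concentration of half-maximal effect; nearly all actives have a fitted effect of over 50% in size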
RORg inh: ROR gamma (mouse) transcription inhibition | AID 2551 | P51450 | 310,000 tested, 5.4% active | Potency, µM (highest dose often 53.6 µM), inactives show at the highest dose activity change, negative = inhibition, actives largely listed as inhibitors | Drosophila S2 Gal4-RORgamma UAS-luciferase reporter, 20 h; note: potency is the fitted concentration of half-maximal effect; nearly all actives have a fitted effect of over 60% in size
Target sequence (P51450 whole entry, looked up, the tested form may be a part): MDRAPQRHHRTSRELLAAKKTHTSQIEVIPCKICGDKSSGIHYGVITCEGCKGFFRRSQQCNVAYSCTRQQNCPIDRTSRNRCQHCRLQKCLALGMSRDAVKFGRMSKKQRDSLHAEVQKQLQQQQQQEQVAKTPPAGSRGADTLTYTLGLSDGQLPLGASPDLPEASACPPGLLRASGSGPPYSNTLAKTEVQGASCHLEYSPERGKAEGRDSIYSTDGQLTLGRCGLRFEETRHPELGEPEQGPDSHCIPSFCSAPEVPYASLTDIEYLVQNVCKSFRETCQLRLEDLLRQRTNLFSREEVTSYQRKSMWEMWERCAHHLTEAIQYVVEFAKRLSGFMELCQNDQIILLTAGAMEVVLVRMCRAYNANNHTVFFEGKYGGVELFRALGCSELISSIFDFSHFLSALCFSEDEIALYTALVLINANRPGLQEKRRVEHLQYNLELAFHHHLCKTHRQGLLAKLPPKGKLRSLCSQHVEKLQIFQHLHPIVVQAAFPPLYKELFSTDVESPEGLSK
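Using a luciferase readout, inhibitors were identified by reduced reporter activity in Drosophila cells coexpressing a copper-inducible Gal4–ROR gamma fusion and UAS-driven Photinus luciferase, incubated 20 hr after 700 uM copper sulfate.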
LDHA inh: inhibitors of human lactate dehydrogenase A; P00338; 480,000 tested, 0.15% active; activity change, % (values are at about 110 or 230 µM); purified LDHA, NADH/diaphorase-resazurin fluorescence; stronger effect = lower value; in the data active = activity change below about -30%; inconclusive = mostly about -25% to -30%;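 note: plate controls were DMSO wells for no effect and wells without enzyme for full effect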
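LDH5 2 nM; NADH 0.06 mM, pyruvate 0.2 mM; 200 mM Tris pH 7.4, EDTA, Tween-20; 5 min RT. Detection: diaphorase 0.133 mg/mL + resazurin 37 µM, fluorescence ex540/em590 at 0 and 20 min; normalized to enzyme-free and DMSO wells.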
IL-1B inflam inh: inflammasome signaling inhibition, IL-1 beta readout; activity change, % at 57.5 µM; 360,000 tested, 4.7% active; AID 743279; THP-1 LPS/ATP IL-1B secretion, AlphaLISA, 16 h; stronger effect = lower value; in the data active = activity change below about -50%; inconclusive = mostly about -30% to -49%
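THP-1 cells pretreated 1 hr with compounds (up to 57.5 uM final), then stimulated with LPS (250 ng/mL final) plus ATP (1.25 mM final); secreted IL-1B measured by AlphaLISA after 16 hr, decreased signal indicating inhibition.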
TDP1 cell noCPT: qHTS for Inhibitors of human tyrosyl-DNA phosphodiesterase 1 (TDP1): qHTS in cells in absence of CPT | DT40 Tdp1-/- hTDP1 cells, no CPT, ATP luminescence, 48 h | Potency, µM (series often up to 46.2 µM), inactives show top-dose activity change, negative = growth inhibition, usual class: inhibitors | 420,000 tested, 15% active | AID 686978, 2013; note: potency is the fitted concentration of half-maximal effect; nearly all actives have a fitted effect of over 55% in size
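Readout: luminescence from CellTiter-Glo after 30 min in the dark at RT. Cells: DT40 Tdp1-/- with stable hTDP1, 400/well. Exposure: compounds alone, ≥48 hr, 37 °C.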
* hit, by the source's call; ? = inconclusive; nt = no result given; [ ] = remark or other dose. Unless noted, calls come from the whole dose curve; as a rule, active = well fitted curve in the direction sought with a large enough effect; inconclusive = small, poorly fitted or top-dose-only effect, or another doubt; inactive = no such curve, though single readings can be large; an effect the other way counts as inactive or inconclusive. Unless noted, % is set by controls: 0 for no effect and ±100 for the full control effect.

SMILES	TDP1 cell CPT	VP16 counter	RORg inh	LDHA inh	IL-1B inflam inh	TDP1 cell noCPT
O=C(NCc1ccc(C(F)(F)F)cc1)C1CC(c2ccc(C(F)(F)F)cc2)=NO1 (stereo not drawn)	23µM*	nt	nt	-3	37	13µM*
COc1cc(/C=C2\SC(N)=NC2=O)ccc1OCC(=O)Nc1ccccc1C	?	nt	nt	-13	9	9.2µM*
CCCCC(=O)Nc1nonc1-c1ccc(F)cc1	nt	nt	nt	2	nt	nt
CN(Cc1nc2ccccc2[nH]1)C(=O)C1CCC(=O)N(CCc2cccc(F)c2)C1 (stereo not drawn)	-7%	-4%	-29%	-8	-9	13%
CCO[C@@H]1OC(C(=O)Nc2ccccc2)=C[C@H](c2ccc(C(F)(F)F)cc2)[C@H]1CCCO	?	-1%	6%	0	-12	?
COc1cc(/C=N/Nc2nc(Nc3ccccc3)nc(-n3nc(C)cc3C)n2)cc(OC)c1OC	23µM*	6.3µM*	5µM*	4	-64*	18µM*
COc1ccc2c(c1)C(=O)N(c1ccc(C)cc1C)C(=O)C2	13µM*	?	?	0	14	21µM*
O=C(CSc1nc2cc(Cl)ccc2s1)N1c2ccccc2Sc2ccc(C(F)(F)F)cc21	nt	nt	nt	10	nt	nt
COc1cccc(NC(=O)N2CCN(c3nc(C)cc(Nc4ccc(C)cc4)n3)CC2)c1	nt	nt	nt	11	nt	nt
O=C(Nc1nnc(-c2ccco2)o1)c1ccc2ccccc2c1	?	1.1µM*	1.4µM*	4	-2	21µM*
CC12CNCC(C)(CN(C(c3ccccc3)c3ccccc3)C1)C2	16µM*	0%	27%	-4	-81*	13µM*
O=C(NCCCN1CCCCCC1)[C@@H](c1ccccc1)C1CCCCC1	11µM*	1%	1%	nt	nt	11µM*
CCOC(=O)C1(CCOc2ccccc2)CCN(Cc2ccc(C(=O)OC)cc2)CC1	?	-1%	17%	0	0	?
O=C(Cc1ccc(-n2cccc2)cc1)NCc1cccs1	0.82µM*	2%	1%	1	34	1µM*
Cc1cccc(CS(=O)(=O)Cc2ccc(C(=O)NCc3ccc(Cl)cc3)o2)c1	16µM*	nt	nt	-2	nt	23µM*
CC(C)(C)c1ccc(C(=O)N/N=C/Cc2ccccc2)cc1	nt	nt	nt	-3	nt	nt
Cc1ccc(Cc2c(C)nc3nc(SCC(=O)NCCC(C)C)nn3c2C)cc1	?	nt	nt	-1	nt	23µM*
Cc1ccc(Nc2nnc(SCC(=O)c3ccc(Cl)s3)s2)c(C)c1	nt	nt	nt	-3	nt	nt
COc1ccc2c(COC(=O)c3ccc(C)c(S(=O)(=O)N4CCOCC4)c3)cc(=O)oc2c1	?	nt	nt	2	-15	16µM*
Cc1ccc(Cl)cc1N1CCN(C(=O)c2ccc(Cn3cncn3)cc2)CC1	nt	nt	nt	6	nt	nt
NNc1ccc(Cc2ccc(Cl)cc2Cl)nn1	2%	?	3.5µM*	-1	78	?
CCOC(=O)c1cccc(NC(=O)CCc2c(C)nc3cc(-c4ccc(Cl)cc4)nn3c2C)c1	21µM*	nt	nt	5	nt	16µM*
COc1ccc(Cl)cc1N(CC(=O)N1CCc2ccccc2C1)S(C)(=O)=O	nt	nt	nt	-6	nt	nt
Cc1ccc2ccc3cc(C(=O)N4CCN(c5ccccc5)CC4)nc3c2[nH]1	?	nt	nt	-1	nt	18µM*
CCc1ccc(NC(=O)c2cc(=O)c3cc(C)cc(C)c3o2)cc1	nt	nt	nt	0	nt	nt
SMILES	TDP1 cell CPT	VP16 counter	RORg inh	LDHA inh	IL-1B inflam inh	TDP1 cell noCPT
Cc1cc(Cl)ccc1OCC(=O)Nc1cccnc1	-20%	22%	21%	-10	?	?
COc1cccc(-c2csc(NC(=O)C3CC3)n2)c1	5.2µM*	20%	?	-1	10	6.5µM*
CCN(Cc1c(C#N)c2ccccc2n1C)c1ccccc1	nt	nt	nt	2	nt	nt
COc1cccc(CN(C)C(=O)CSc2nc(-c3cccs3)nc3ccccc23)c1	nt	nt	nt	14	nt	nt
CCc1cccc2c(C(=O)CSc3nc4ccccc4o3)c[nH]c12	nt	nt	nt	9	nt	nt
COc1ccc(N=Nc2cc(-c3ccccc3)ccc2O)cc1	-2%	1%	0%	2	-21	-15%
Cc1ccc(C(=O)N(Cc2cc3cccc(C)c3nc2N2CCC(O)CC2)C2CC2)cc1	-1%[9.04 µM]	nt	nt	nt	nt	13µM*
Cc1onc(-c2c(F)cccc2Cl)c1C(=O)NC1CC1	-11%	-3%	16%	-1	10	4%
CCc1ccc(OC(=O)c2ccccc2F)cc1	nt	nt	nt	2	nt	nt
Cc1ccc(NCC(=O)NNC2=NCCC2)c(C)c1	6%	11µM*	8.9µM*	-3	29	5%
CC(C)(C)NC(=O)COC(c1ccccc1)c1ccccc1	nt	nt	nt	3	nt	nt
COc1cc(SC)ccc1C(=O)N1CCN(c2ccccc2OC)CC1	21µM*	-6%	31%	-3	30	4.6µM*
CC(C(=O)NC1CCCC1)N1CCC(c2nc3ccccc3o2)CC1 (stereo not drawn)	nt	nt	nt	3	nt	nt
N=c1n(CCN2CCCCC2)c2ccccc2n1CC(O)c1cccc(Br)c1 (stereo not drawn)	15µM*	-8%	1%	-1	-6	16µM*
O=C(Nc1nc2ccccc2[nH]1)c1cccs1	?	13µM*	5µM*	-3	-14	-13%
COc1ccc(Cl)cc1CC=NNC(=O)c1ccncc1	9.2µM*	nt	nt	-2	37	12µM*
Cc1cccc(C)c1NC(=O)c1ccc2ncsc2c1	nt	nt	nt	4	nt	nt
CCN(CC)S(=O)(=O)c1ccc2oc(C(=O)NC3CC3)c(C)c2c1	-22%	-6%	?	-2	24	10µM*
Cc1ccc(-c2csc3nc(SCC(N)=O)n(Cc4ccccc4)c(=O)c23)cc1	?	?	11µM*	-11	0	?
CCc1ccc(NC(=O)c2cnn3c2NC(C(=O)O)=CC3c2cc(OC)ccc2OC)cc1 (stereo not drawn)	nt	nt	nt	0	nt	nt
